Measured values from PubChem BioAssay (EPA / NIEHS).
Active and inactive are the calls of the source. The calls were made as follows: active = hit-call score of the fitted dose curve at least 0.9, where 1 is the maximum; inactive = score below 0.9.

Assays:
[1] = ATG_ERE_CIS: Attagene CIS-FACTORIAL HepG2 Assay for Estrogen Response Element (ERE) (AID 2282940); details: HepG2 ERE cis-reporter, Attagene RNA transcript; actives raise or lower the signal
Outline: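 HepG2 cells transiently transfected with cis-promoter-driven multiplexed reporter transcription units report endogenous TF activity. After 24 h compound exposure, reporter mRNA is quantified by RT-PCR with capillary electrophoresis fluorescence; bidirectional fitting versus DMSO baseline.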

[2] = ATG_Ets_CIS: Attagene CIS-FACTORIAL HepG2 Assay for human Erythroblast Transformation Specific (ETS) (AID 2282941); details: HepG2 ETS cis-reporter transcription, actives raise or lower the signal
Outline: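 HepG2 cells transfected with multiple cis-regulated reporter units measuring endogenous ETS-driven transcription, 24 h after dosing. Reporter mRNA quantified by RT-PCR with capillary electrophoresis; bidirectional fit relative to DMSO.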

[3] = target: Hepatocyte nuclear factor 3-beta (Homo sapiens) (UniProt Q9Y261); test: ATG_FoxA2_CIS: Attagene CIS-FACTORIAL HepG2 Assay for human Forkhead box A2 (FOXA2) (AID 2282942); details: HepG2 cis-reporter transcription factor activity, 24 h; actives raise or lower the signal
Outline: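 Endogenous transcription factor activity is captured via cis-element-driven reporter transcripts in transfected HepG2. Total RNA taken at 24 h post-dosing; labelled RT-PCR products resolved by capillary electrophoresis. Gain or loss fitted versus DMSO.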

[4] = ATG_FoxO_CIS: Attagene CIS-FACTORIAL HepG2 Assay for human Forkhead box O (FoxO) (AID 2282943); details: HepG2 Attagene cis-reporter, FoxO element, mRNA; actives raise or lower the signal
Outline: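 Human hepatoma HepG2 cells carry transiently introduced reporter transcription units controlled by cis promoter elements. Chemical treatment lasted 24 h, and mRNA signal was compared with DMSO.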

[5] = ATG_GATA_CIS: Attagene CIS-FACTORIAL HepG2 Assay for human GATA Binding Protein (AID 2282944); details: HepG2 GATA cis-element reporter, Attagene multiplex mRNA; actives raise or lower the signal
Outline: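 HepG2 cells transiently transfected with multiplexed cis-element reporter units reflecting endogenous transcription factor activity; reporter mRNA measured after 24 h dosing by RT-PCR, 6-FAM labeling, HpaI digestion and capillary electrophoresis. Bidirectional fitting versus DMSO baseline.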

[6] = ATG_GLI_CIS: Attagene CIS-FACTORIAL HepG2 Assay for human Zinc Finger Protein GLI1 (AID 2282945); details: HepG2, Attagene cis-factorial reporter mRNA, GLI element; actives raise or lower the signal
Outline: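 Bidirectional curve fits relative to DMSO, using reporter mRNA levels from RT-PCR plus capillary electrophoresis. Cells were HepG2 transiently carrying cis-regulated reporter constructs, harvested 24 h after dosing.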

[7] = ATG_GRE_CIS: Attagene CIS-FACTORIAL HepG2 Assay for human Glucocorticoid Response Elements (GRE) (AID 2282947); details: HepG2 GRE cis-reporter, Attagene multiplex mRNA; actives raise or lower the signal
Outline: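 Assay uses human hepatoma HepG2 cells transfected with cis-promoter reporter units, exposed 24 h. mRNA from reporters detected by RT-PCR plus capillary electrophoresis; DMSO serves as negative control and baseline.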

[8] = ATG_ISRE_CIS: Attagene CIS-FACTORIAL HepG2 Assay for human Interferon Regulatory Factor 1 (IRF1) binding to an Interferon-Stimulated Response Element (ISRE) (AID 2282948); details: HepG2 ISRE cis-reporter (Attagene), mRNA transcription readout; actives raise or lower the signal
Outline: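 Transiently transfected HepG2 cells carrying cis-element reporter units, dosed 24 hours. Reporter mRNA quantified by RT-PCR, fluorescent primer extension, HpaI digestion and capillary electrophoresis. Bidirectional fitting relative to DMSO.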

[9] = ATG_M_32_CIS: Attagene CIS-FACTORIAL HepG2 Assay for M32 Transcription Factor (Internal Marker) (AID 2282949); details: HepG2 Attagene cis-factorial M32 reporter, mRNA; actives raise or lower the signal;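 also: background control marker of the multiplexed CIS panel rather than a real target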
Outline: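 Following 24 h chemical exposure of HepG2 cells transiently expressing cis-promoter reporter constructs, reporter transcript levels were determined by RT-PCR with fluorescent labelling and capillary electrophoresis, then fitted bidirectionally against DMSO.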

[10] = ATG_M_06_CIS: Attagene CIS-FACTORIAL HepG2 Assay for M06 Transcription Factor (Internal Marker) (AID 2282950); details: HepG2 Attagene CIS-FACTORIAL M06 internal marker reporter; actives raise or lower the signal
Outline: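 HepG2 cells transiently transfected with cis-regulated multiple reporter transcription units were exposed to chemical for 24 h; reporter mRNA was quantified by RT-PCR, 6-FAM primer labelling, HpaI digestion and capillary electrophoresis, fitted bidirectionally against DMSO.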

[11] = target: Hypoxia-inducible factor 1-alpha (Homo sapiens) (UniProt Q16665); test: ATG_HIF1a_CIS: Attagene CIS-FACTORIAL HepG2 Assay for human Hypoxia Inducible Factor 1 (HIF1A) (AID 2282951); details: HepG2 Attagene cis-factorial HIF1a reporter transcription; actives raise or lower the signal
Outline: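 Activity is fitted in both directions relative to DMSO. Reporter transcripts are read by RT-PCR, fluorescent primer extension and capillary electrophoresis after 24 h chemical treatment. The cells are HepG2 carrying transiently transfected cis-element-driven reporter units responding to endogenous factors.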

[12] = target: Hepatocyte nuclear factor 6 (Homo sapiens) (UniProt Q9UBC0); test: ATG_HNF6_CIS: Attagene CIS-FACTORIAL HepG2 Assay for human Hepatocyte Nuclear Factor 6 (HNF6) (AID 2282952); details: HepG2 Attagene cis-factorial HNF6 reporter transcription; actives raise or lower the signal
Outline: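 Transiently transfected HepG2 cells expressing cis-regulated reporter transcription units were exposed to chemical for 24 h in a 24-well format. Reporter transcript abundance was determined by fluorescence capillary electrophoresis.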

[13] = target: Heat shock factor protein 1 (Homo sapiens) (UniProt Q00613); test: ATG_HSE_CIS: Attagene CIS-FACTORIAL HepG2 Assay for human Heat Shock Transcription Factor 1 (HSE) (AID 2282953); details: HepG2 HSE cis-reporter, Attagene RNA transcription; actives raise or lower the signal
Outline: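 HepG2 cells transiently transfected with multiple reporter transcription units under cis-regulatory promoter control, measuring endogenous transcription factor activity. After 24 h chemical exposure, reporter mRNA quantified by RT-PCR, fluorescent labelling, HpaI digestion and capillary electrophoresis; bidirectional fit versus DMSO.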

[14] = ATG_MRE_CIS: Attagene CIS-FACTORIAL HepG2 Assay for human Metal Responsive Element (MRE) (AID 2282954); details: HepG2 MRE cis-reporter transcription, Attagene multiplex; actives raise or lower the signal
Outline: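 After a 24 h chemical exposure, transiently transfected HepG2 cells yield RNA whose reporter sequences are amplified, FAM-labelled and sized by capillary electrophoresis. Curves are fitted bidirectionally relative to DMSO.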

[15] = target: Paired box protein Pax-6 (Homo sapiens) (UniProt P26367); test: ATG_Pax6_CIS: Attagene CIS-FACTORIAL HepG2 Assay for human Paired Box 6 (PAX6) (AID 2282956); details: HepG2 CIS-FACTORIAL PAX6 reporter transcription, RNA readout; actives raise or lower the signal
Outline: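 HepG2 cells transiently transfected with cis-promoter-driven multiplexed reporter units sensing endogenous transcription factor activity; 24 h chemical exposure. Reporter mRNA quantified by RT-PCR, 6-FAM labelling, HpaI digestion and capillary electrophoresis; bidirectional fit versus DMSO baseline.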

[16] = ATG_PXRE_CIS: Attagene CIS-FACTORIAL HepG2 Assay for human Pregnane X Receptor Element (PXRE) (AID 2282957); details: HepG2 Attagene CIS-FACTORIAL PXRE reporter, mRNA; actives raise or lower the signal
Outline: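 Cis-element reporter mRNA in human hepatoma HepG2 cells is measured 24 h post-dosing by RT-PCR, primer-extension labeling and capillary electrophoresis; gain or loss of signal is fitted relative to DMSO.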

[17] = ATG_PPRE_CIS: Attagene CIS-FACTORIAL HepG2 Assay for human Peroxisome Proliferator-activated Response Element (PPRE) (AID 2282958); details: HepG2 PPRE cis-element reporter, Attagene transcription factor profiling; actives raise or lower the signal
Outline: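 Endogenous PPRE-driven transcription is measured in HepG2 cells carrying transfected multi-reporter constructs. Reporter transcripts are quantified by RT-PCR, HpaI digestion and capillary electrophoresis 24 h after dosing. DMSO baseline, bidirectional fit.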

[18] = ATG_RORE_CIS: Attagene CIS-FACTORIAL HepG2 Assay for human RAR-related Orphan Receptor Element (RORE) (AID 2282959); details: HepG2 Attagene cis-factorial RORE reporter, mRNA; actives raise or lower the signal
Outline: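 RORE reporter transcripts reflecting endogenous factor activity were read after 24 h compound exposure of transfected HepG2 cells, using reverse transcription, PCR, fluorescent labelling and capillary electrophoresis sizing. Gain or loss fitted against DMSO.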

[19] = ATG_PBREM_CIS: Attagene CIS-FACTORIAL HepG2 Assay for human Phenobarbital-responsive Enhancer Module (PBREM) (AID 2282955); details: HepG2 PBREM cis-reporter, Attagene multiplexed transcription; actives raise or lower the signal
Outline: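 Endogenous transcription factor activity was read from reporter transcripts in transiently transfected human HepG2 liver cells after 24 h dosing. RT-PCR products were fluorescently labelled, HpaI-cut and sized by capillary electrophoresis; activity fitted bidirectionally against DMSO baseline.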

Measured: AC50

Chain of Hypoxia-inducible factor 1-alpha (Homo sapiens) (Q16665 whole entry, looked up): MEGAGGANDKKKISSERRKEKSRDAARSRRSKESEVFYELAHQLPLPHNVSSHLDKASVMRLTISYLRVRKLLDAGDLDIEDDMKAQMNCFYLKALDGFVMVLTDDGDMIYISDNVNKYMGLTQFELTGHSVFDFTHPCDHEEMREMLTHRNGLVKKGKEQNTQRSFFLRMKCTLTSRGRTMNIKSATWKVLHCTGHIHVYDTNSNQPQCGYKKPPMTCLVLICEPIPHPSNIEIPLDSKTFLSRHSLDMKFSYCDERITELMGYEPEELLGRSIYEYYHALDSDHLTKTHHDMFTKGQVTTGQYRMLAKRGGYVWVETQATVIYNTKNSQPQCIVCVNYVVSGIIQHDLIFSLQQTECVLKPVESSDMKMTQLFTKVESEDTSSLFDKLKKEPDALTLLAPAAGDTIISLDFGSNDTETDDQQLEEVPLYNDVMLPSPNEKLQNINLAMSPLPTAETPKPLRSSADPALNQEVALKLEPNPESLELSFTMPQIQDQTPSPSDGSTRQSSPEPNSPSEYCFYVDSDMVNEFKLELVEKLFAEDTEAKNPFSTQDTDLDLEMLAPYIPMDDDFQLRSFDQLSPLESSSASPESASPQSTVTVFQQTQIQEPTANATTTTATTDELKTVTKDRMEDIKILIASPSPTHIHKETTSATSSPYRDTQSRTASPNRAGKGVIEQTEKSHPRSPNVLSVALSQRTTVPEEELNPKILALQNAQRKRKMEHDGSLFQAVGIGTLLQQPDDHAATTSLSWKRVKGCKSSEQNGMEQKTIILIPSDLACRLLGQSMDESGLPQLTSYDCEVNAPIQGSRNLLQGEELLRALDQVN
Chain of Hepatocyte nuclear factor 6 (Homo sapiens) (Q9UBC0 whole entry, looked up): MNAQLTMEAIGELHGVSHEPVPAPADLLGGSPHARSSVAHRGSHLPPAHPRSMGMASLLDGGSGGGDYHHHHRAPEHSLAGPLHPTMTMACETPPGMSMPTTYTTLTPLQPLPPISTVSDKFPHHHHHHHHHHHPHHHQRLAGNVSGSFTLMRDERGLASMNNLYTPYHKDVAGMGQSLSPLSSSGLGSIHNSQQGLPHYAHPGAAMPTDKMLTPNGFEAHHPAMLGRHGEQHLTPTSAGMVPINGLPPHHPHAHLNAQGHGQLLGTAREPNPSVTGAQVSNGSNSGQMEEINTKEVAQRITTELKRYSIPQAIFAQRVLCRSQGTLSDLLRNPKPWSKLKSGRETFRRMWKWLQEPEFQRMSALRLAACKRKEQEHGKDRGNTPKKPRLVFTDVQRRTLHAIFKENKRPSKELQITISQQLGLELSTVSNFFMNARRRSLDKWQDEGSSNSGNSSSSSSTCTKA
Chain of Paired box protein Pax-6 (Homo sapiens) (P26367 whole entry, looked up): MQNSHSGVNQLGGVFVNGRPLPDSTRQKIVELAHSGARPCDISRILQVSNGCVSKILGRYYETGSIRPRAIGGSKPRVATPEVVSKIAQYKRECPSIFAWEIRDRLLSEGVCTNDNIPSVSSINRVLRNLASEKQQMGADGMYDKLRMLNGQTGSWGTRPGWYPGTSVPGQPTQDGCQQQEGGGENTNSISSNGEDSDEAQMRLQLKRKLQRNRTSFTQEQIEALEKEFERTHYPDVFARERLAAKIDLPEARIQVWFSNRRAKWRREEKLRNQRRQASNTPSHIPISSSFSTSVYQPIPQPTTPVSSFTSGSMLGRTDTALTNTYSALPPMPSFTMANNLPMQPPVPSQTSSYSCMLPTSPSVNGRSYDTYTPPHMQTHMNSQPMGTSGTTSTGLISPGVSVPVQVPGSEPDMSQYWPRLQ
Chain of Heat shock factor protein 1 (Homo sapiens) (Q00613 whole entry, looked up): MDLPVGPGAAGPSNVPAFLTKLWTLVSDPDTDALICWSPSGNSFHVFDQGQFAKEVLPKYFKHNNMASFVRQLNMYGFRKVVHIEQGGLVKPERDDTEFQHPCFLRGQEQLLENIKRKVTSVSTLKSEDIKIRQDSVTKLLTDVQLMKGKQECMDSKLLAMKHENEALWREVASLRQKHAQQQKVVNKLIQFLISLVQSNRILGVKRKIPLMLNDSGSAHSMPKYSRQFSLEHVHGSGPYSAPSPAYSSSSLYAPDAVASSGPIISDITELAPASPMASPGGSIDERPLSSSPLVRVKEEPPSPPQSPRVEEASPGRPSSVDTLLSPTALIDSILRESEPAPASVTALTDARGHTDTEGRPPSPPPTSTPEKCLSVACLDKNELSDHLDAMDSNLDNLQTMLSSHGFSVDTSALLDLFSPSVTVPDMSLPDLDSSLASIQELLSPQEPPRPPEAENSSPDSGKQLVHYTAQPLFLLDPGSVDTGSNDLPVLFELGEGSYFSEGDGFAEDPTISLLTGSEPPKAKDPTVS
Chain of Hepatocyte nuclear factor 3-beta (Homo sapiens) (Q9Y261 whole entry, looked up): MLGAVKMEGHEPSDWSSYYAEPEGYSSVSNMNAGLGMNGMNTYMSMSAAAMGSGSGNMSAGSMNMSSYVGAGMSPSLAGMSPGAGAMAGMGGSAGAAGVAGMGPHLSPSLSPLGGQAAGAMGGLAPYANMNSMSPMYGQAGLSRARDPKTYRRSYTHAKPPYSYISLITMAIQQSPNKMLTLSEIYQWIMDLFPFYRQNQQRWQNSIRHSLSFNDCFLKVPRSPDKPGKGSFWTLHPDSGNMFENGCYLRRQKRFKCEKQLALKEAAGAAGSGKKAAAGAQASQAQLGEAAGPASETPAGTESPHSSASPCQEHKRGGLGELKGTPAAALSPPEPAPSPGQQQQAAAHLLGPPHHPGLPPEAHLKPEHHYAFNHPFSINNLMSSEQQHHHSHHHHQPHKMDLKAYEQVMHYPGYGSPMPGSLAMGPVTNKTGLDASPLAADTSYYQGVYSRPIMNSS

BrCC(Br)c1ccccc1 (configuration not stated)
active: [16] 27.3 µM
not listed: [19]
inactive: all other assays above

CN(C1CCCCC1)C1CCCCC1
active: [16] 31.7 µM
not listed: [17]
inactive: all other assays above

O=NN1CCCCCC1
active: [16] 53 µM
not listed: [14] | [17] | [19]
inactive: all other assays above

CCOC(=O)OC1=C(c2cc(C)ccc2C)C(=O)NC12CCC(OC)CC2 (configuration not stated)
not listed: [14] | [16] | [17]
inactive: all other assays above

CNC(=O)O/N=C/C(C)(C)S(C)(=O)=O
not listed: [17]
inactive: all other assays above

CCCCCCCCCCCCCl
not listed: [19]
inactive: all other assays above

CN(CCCC(O)c1cccnc1)N=O (configuration not stated)
not listed: [14] | [19]
inactive: all other assays above

O=C(Cc1ccccc1)OCCc1ccccc1
not listed: [19]
inactive: all other assays above

CC(C)(c1ccccc1)c1cc(-n2nc3ccccc3n2)c(O)c(C(C)(C)c2ccccc2)c1
active: [16] 15.3 µM
not listed: [17]
inactive: all other assays above

CC(c1ccc(O)cc1)c1ccc(O)cc1
active: [1] 0.701 µM | [2] 137 µM | [13] 168 µM | [16] 27.6 µM
not listed: [14] | [17]
inactive: all other assays above

Cc1cc(C(F)(C(F)(F)F)C(F)(F)F)ccc1NC(=O)c1cccc(I)c1C(=O)NC(C)(C)CS(C)(=O)=O
active: [16] 0.633 µM
not listed: [14] | [17]
inactive: all other assays above

CC1(C)[C@H](/C=C2\CCSC2=O)[C@@H]1C(=O)OCc1coc(Cc2ccccc2)c1
active: [11] 12.9 µM | [14] 19.8 µM | [19] 0.313 µM | [15] 11.1 µM | [18] 24.8 µM
not listed: [16]
inactive: all other assays above

N#CCC#N
not listed: [17]
inactive: all other assays above

CCCCN(CCCC)C(=S)S
inactive: [1] | [2] | [4] | [5] | [7] | [9] | [10] | [18]
active: [3] 100 µM | [6] 140 µM | [8] 126 µM | [11] 100 µM | [12] 100 µM | [13] 47.9 µM | [14] 112 µM | [15] 100 µM | [16] 25.1 µM

C#CCO
not listed: [16]
inactive: all other assays above
